Counter-ions that a name gives are not always drawn.
Tests used:
[1] = tested on: Staphylococcus aureus Sa2 (MRSA, cystic fibrosis isolate); assay: growth reduction vs untreated control (OD550); higher = stronger antibacterial activity; conditions: 0.1 mM; 24 h
Procedure: (§1)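 Single-dose screen of the MedChem Express Drug Repurposing Library (0.1 mM, 1% DMSO) against planktonic MRSA S. aureus Sa2 (CF isolate) in TSB in 96-well plates, 37 °C aerobic, 24 h. Assays were run in triplicate and repeated twice.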

[2] = tested on: Staphylococcus aureus Sa2 (MRSA, cystic fibrosis isolate); assay: growth reduction vs untreated control (viable cell count); higher = stronger antibacterial activity; extreme values may be limits of the assay; conditions: 0.1 mM; 24 h
Procedure: as §1

SMILES | growth reduction [1] [%] | growth reduction [2] [%]
CO[C@H](C(=O)[C@@H](O)[C@@H](C)O)[C@@H]1Cc2cc3cc(O[C@H]4C[C@@H](O[C@H]5C[C@@H](O)[C@H](O)[C@@H](C)O5)[C@H](O)[C@@H](C)O4)c(C)c(O)c3c(O)c2C(=O)[C@H]1O[C@H]1C[C@@H](O[C@H]2C[C@@H](O[C@H]3C[C@](C)(O)[C@H](O)[C@@H](C)O3)[C@@H](O)[C@@H](C)O2)[C@H](O)[C@@H](C)O1 [Plicamycin] | 99.6 | 100
C=C(C)[C@@H]1CC[C@]2(C(=O)O)CC[C@]3(C)[C@H](CC[C@@H]4[C@@]5(C)CC[C@H](OC(=O)CC(C)(C)C(=O)O)C(C)(C)[C@@H]5CC[C@]43C)[C@@H]12 [Bevirimat] | 96.7 | 100
CN[C@H]1CC[C@@H](c2ccc(Cl)c(Cl)c2)c2ccccc21 [Sertraline (hydrochloride)] | 100 | 100
Cc1cc(SCc2sc(-c3ccc(C(F)(F)F)cc3)nc2C)ccc1OCC(=O)O | 100 | 100
COc1cc(C(=O)NS(=O)(=O)c2ccccc2C)ccc1Cc1cn(C)c2ccc(NC(=O)OC3CCCC3)cc12 [Zafirlukast] | 100 | 100
O=C(Nc1ccc([N+](=O)[O-])cc1Cl)c1cc(Cl)ccc1O [Niclosamide] | 99.8 | 100
C[C@H](CCC(=O)O)[C@H]1CC[C@H]2[C@@H]3[C@H](O)C[C@@H]4C[C@H](O)CC[C@]4(C)[C@H]3CC[C@]12C [Chenodeoxycholic Acid] | 99 | 99
c1ccc(-c2ccc(C(c3ccccc3)n3ccnc3)cc2)cc1 (stereo unspecified) [Bifonazole] | 100 | 100

Source: the supplement of paper PMC12024424
